Compounds without any hit were thinned out: in the full panel of roughly 83,000, 20% have a hit.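 Cell lines were cultured in 96-well plates, exposed to a single compound concentration, and assessed for percent growth 48 hours later.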 A number with no mark means an inactive call. Calls of active or inactive are those of the source. The calls were made as follows: active = growth percent below 10; inactive = the rest.
How the values were obtained:
Experiment in all cases: NCI-60 one-dose screen, 48 h (100 = growth as untreated, 0 = no growth, -100 = all killed)
Settings in all cases: 10 µM unless noted
HCT-15 colon = system: HCT-15 colon
HT29 colon = system: HT29 colon
SNB-75 CNS = system: SNB-75 CNS
SNB-19 CNS = system: SNB-19 CNS
U251 CNS = system: U251 CNS
PC-3 prostate = system: PC-3 prostate
SK-MEL-5 melanoma = system: SK-MEL-5 melanoma
UACC-62 melanoma = system: UACC-62 melanoma
SK-MEL-28 melanoma = system: SK-MEL-28 melanoma
LOX IMVI melanoma = system: LOX IMVI melanoma

| SMILES | growth (HCT-15 colon) | growth (HT29 colon) | growth (SNB-75 CNS) | growth (SNB-19 CNS) | growth (U251 CNS) | growth (PC-3 prostate) | growth (SK-MEL-5 melanoma) | growth (UACC-62 melanoma) [%] | growth (SK-MEL-28 melanoma) [%] | growth (LOX IMVI melanoma) |
| --- | --- | --- | --- | --- | --- | --- | --- | --- | --- | --- |
| CC(C)c1nn(-c2ccccc2)c(N2CCCCC2)c1/C=N/NC(N)=S | 70.8% | 81.4% | 61.6% | 92% | 97.9% | 82.5% | 87.5% | 92.5 | 109 |  |
| COc1ccccc1/C=C/C=N/NC1=NC2C(S1)N(C)C(=O)N2c1ccccc1 (stereo unspecified) | 12.1% | 15.9% | 18.3% | 22.7% | 23.5% | 26.9% | -12.6% (active) | 33 | 60.3 | -0.484% (active) |
| CC1(C)CC[C@]2(C(=O)O)CC[C@]3(C)C(=CCC4[C@@]5(C)C[C@@H](O)[C@@H]6OC(c7cccc([N+](=O)[O-])c7)OC[C@@]6(C)C5CC[C@]43C)C2C1 (stereo partly specified) | 37.6% | 59% | 84.4% | 61.9% | 41.5% | 65% | 64.5% | 69.2 | 87.4 | 42.7% |
| Clc1ccc(-c2csc(N/N=C/c3nc4ccccc4n3C3CC3)n2)cc1 | 90.5% | 99.8% | 82.4% | 98.3% | 97.2% | 98.4% | 97.1% | 98.4 | 101 |  |
| C=C(C)C(=O)O[C@H]1C[C@@]2(C)OC(=CC2=O)/C(CO)=C\[C@H]2OC(=O)C(=C)[C@H]12 | -19.5% (active) | -12.2% (active) | -0.788% (active) | 42.2% | -17.7% (active) | -3.05% (active) |  |  |  | -94.1% (active) |
| CS(=O)c1nccc(-c2c(-c3ccc(F)c(OCc4ccc(F)cc4)c3)nc3sccn23)n1 (stereo unspecified) | 59.4% | 27.9% | 94.4% | 68.7% | 96% | -10.7% (active) | 100% | 85.6 | 41.1 |  |
| CC1CCc2c(sc3nc(SCC(=O)N/N=C/c4ccc(Cl)cc4)n(-c4ccccc4)c(=O)c23)C1 (stereo unspecified) | 96.3% | 107% | 98.5% | 81.6% | 93.9% | 95.3% | 104% | 92.8 | 102 |  |
| Cn1cc(-c2nn3cc(-c4cccnc4)nc3s2)c2ccccc21 | 12.5% | 11.2% | 31.4% | 42.6% | 26.6% | 35.8% | 11.1% | 31.1 | 50.7 |  |
| CC1OC(O[C@@H]2C(O)C(CO)OC(O[C@H]3COC(O[C@H]4CC[C@]5(C)[C@H]6CC[C@]78OC[C@@]9(CC[C@](C)(C=O)C[C@H]97)[C@H](O)C[C@@]8(C)[C@]6(C)CC[C@H]5C4(C)C)[C@@H](OC4OC(CO)[C@@H](O)[C@@H](O)[C@@H]4O)[C@@H]3O)[C@H]2OC2OC[C@@H](O)[C@@H](O)[C@@H]2O)[C@@H](O)[C@@H](O)[C@H]1O (stereo partly specified) | 83.7% | 6.44% (active) | -65.2% (active) | -49.2% (active) | -87.5% (active) | -80.5% (active) |  |  |  | -5.38% (active) |
| C=C1C(=O)O[C@@H]2C[C@@H](C)/C=C\C(=O)[C@](C)(OC(C)=O)C[C@H](OC(=O)/C(C)=C\C)[C@@H]12 | -26% (active) | -48.6% (active) | 38.2% | 60.1% | 2.55% (active) | 1.27% (active) |  |  |  | -75.1% (active) |
| CCN1C(=O)N(CC)C2SC(N/N=C/C=C/c3ccccc3OC)=NC21 (stereo unspecified) | 13.7% | 6.38% (active) | 18.8% | 25.5% | 18.1% | 26.7% | 13.2% | 37.1 | 60.2 |  |
| O=C(c1ccc(O)cc1)[C@@H]1[C@@H]2CCCN2[C@@]2(C(=O)N(C(=O)c3ccc(F)cc3)c3ccccc32)[C@H]1c1ccc(F)cc1 | 86.6% | 104% | 73.5% | 93.3% | 94.3% | 78.3% | 95% | 75.4 | 99.2 |  |
| Cc1nn(-c2ccccc2)c2nc(CCl)[nH]c(=O)c12 | 90.6% | 106% | 93.9% | 89.4% | 101% | 102% | 98.7% | 96.2 | 110 |  |
| O=C1NC(=O)c2c1c1c3ccccc3ccc1c1[nH]c3ccccc3c21 | 13.4% | 13.4% | -7.05% (active) | 3.4% (active) | 11.1% | 1.07% (active) | -18.1% (active) | 15.2 | 18.9 |  |
| C=C1C(=O)O[C@@H]2C[C@@H](C)[C@H](OC)CC(=O)[C@](C)(OC(C)=O)C[C@H](OC(=O)/C(C)=C\C)[C@@H]12 | 58.9% | 59.5% | 78.7% | 99.1% | 91.5% | 83.6% |  |  |  | 84.4% |
| CCN(CC)CCN1C(=O)c2c(c3c4cccnc4[nH]c3c3ccc4ccccc4c23)C1=O | 58.7% | 66.7% | 54.3% | 59.5% | 63.5% | 59.2% | 80% | 69.2 | 106 |  |
| C=C(C)[C@@H]1CC[C@]2(COS(C)(=O)=O)CC[C@]3(C)[C@H](CC[C@@H]4[C@@]5(C)CCCNC(C)(C)[C@@H]5CC[C@]43C)[C@@H]12 | 3.99% (active) | 19.7% | 112% | 81.5% | 13.6% | 67.7% | 97.4% | 74.8 | 103 |  |
| COc1ccc(-c2nnc(/N=C3/C(=O)Nc4ccc(Br)cc43)o2)cc1 | 91.3% | 113% | 90% | 97.8% | 107% | 104% | 98.8% | 95.7 | 102 |  |
